Reference: ChEMBL document CHEMBL1157539, “Thousands of chemical starting points for antimalarial lead identification” (Nature, 2010)

The molecules below were run on HepG2 (assay: GSK_TCMDC: Percent inhibition of human HepG2 cell line. Test compounds present at 10uM.).
Type: functional

| Structure (SMILES) | Inhibition |
| --- | --- |
| COc1cc(CCNc2nc(NCc3cccc4ccccc34)nc(N3CCC(N)CC3)n2)ccc1O.O=C(O)C(F)(F)F | 16% |
| N#Cc1ccc(-c2ccc(C(=O)NCCCCN3CCC(c4ccc5c(c4OCC(N)=O)CCCC5)CC3)cc2)cc1 | 21% |
| FC(F)(F)c1ccc2[nH]c(-c3cccc(-c4cccc(CN5CCN(c6ccncc6)CC5)c4)c3)nc2c1.O=C(O)C(F)(F)F | 93% |
| COc1ccc(Nc2nccc(N3CCC(NC(=O)C(C)c4ccc(Cl)cc4)C3)n2)cc1 (stereo not given) | 35% |
| CCc1cc2c(N)nc(N)nc2nc1-c1ccccc1 | 18% |
| CCC(=O)N(c1ccccc1)C1CCN(CCCC(NC(=O)Nc2cc(C(F)(F)F)cc(C(F)(F)F)c2)c2ccc(Cl)c(Cl)c2)CC1 (stereo not given) | 29% |
| COc1ccc2c(=NN=Cc3c(OC)ccc4ccccc34)cc(C)[nH]c2c1 | 7% |
| Cn1c2c(c3ccccc31)CN(CCC1(c3ccc(Cl)c(Cl)c3)CN(C(=O)c3ccccc3)CCO1)CC2 (stereo not given) | 10% |
| N=C(Nc1cccc(Cc2ccccc2)n1)Nc1ncccn1 | 51% |
| Cc1cnc(C(=O)Nc2cccc(-c3cccc(-c4nc5cc(F)ccc5[nH]4)c3)c2)cn1 | 25% |
| Nc1nc(N)c2c(ccc3c2ccn3Cc2ccc(F)cc2)n1 | 66% |
| CC(C)CCNC(=O)C1Cc2c([nH]c3cc(Br)ccc23)C2(CCN(Cc3ccccc3)CC2)N1 (stereo not given) | 10% |
| COc1ccc2nccc([C@@H](O)CN3CCC(NCC(O)Cc4ccccc4)CC3)c2c1.O=C(O)C(=O)O (stereo not given in full) | 5% |
| COc1ccc2nccc(N3CCC(SCCNCc4cc5c(cn4)OCCO5)C3)c2n1.Cl (stereo not given) | 30% |
| Cc1nc(N)nc(N)c1OCc1cccc2ccccc12.Cl | 63% |
| Cl.O=c1cc(NCCCNCc2ccc(Cl)c(Cl)c2)[nH]c2cc(Cl)ccc12 | 1% |
| CCCc1ccc(NC(=O)c2cccc(CN3CCCN(Cc4cccc(O)c4)CC3)c2)cc1.O=C(O)C(F)(F)F | 15% |
| O=C(COc1cnc2ccccc2n1)Nc1ccccc1Sc1ccc(Cl)cc1 | 6% |
| O=C(NOCCCCOc1ccc(Cl)c(Cl)c1)c1ccccc1 | 2% |
| CC(C)(Oc1c(C2CCN(CCCCNC(=O)c3ccc(-c4ccc(C#N)cc4)cc3)CC2)ccc2c1CCCC2)C(N)=O | 34% |

| Structure (SMILES) | Inhibition |
| --- | --- |
| O=C1C(c2ccccc2)=C(Nc2cc(Cl)cc(Cl)c2)c2ccccc21 | 0% |
| Fc1ccc(Nc2ccnc3cc(I)ccc23)c(Cl)c1 | 35% |
| CN(C)CCOc1cc(NC(=O)/C=C/c2cccc3ccccc23)ccc1I | 55% |
| CCCNCc1ccc(-c2ccc(CN(Cc3ccc4c(c3)OCO4)C(=O)Cc3cccnc3)cc2)nc1.O=C(O)C(F)(F)F | 16% |
| COc1cccc(NC(=O)Cn2c(C)c(C#N)c3ccccc32)c1 | 16% |
| CNc1ccc(CNCc2cccc(-c3ccc(-c4nc5cccc(C)c5[nH]4)s3)c2)cc1.O=C(O)C(F)(F)F | 23% |
| COc1cc(CNc2ccc(N3CCCC3)cc2)cc(Cl)c1OC | 41% |
| Cl.O=c1cc(NCCNCc2cccc(-c3ccccc3)c2)[nH]c2ccccc12 | 0% |
| O=C(NCCCCCN1CCC(c2c[nH]c3ccccc23)CC1)Nc1ccc(Cl)c(Cl)c1 | 42% |
| Cc1csc(-c2nonc2NC(=O)COc2ccccc2C(C)C)n1 | 14% |
| COc1ccc(CNC2Cc3ccccc3C2)cc1-c1ccc(S(=O)(=O)NCCN2CCCC2)c(F)c1.O=C(O)C(F)(F)F | 44% |
| O=C(Nc1ccc(-c2ccc(-c3nc4ccccc4[nH]3)s2)cc1)Nc1ccc(F)c(F)c1F | 57% |
| Fc1ccc2[nH]c(-c3ccc(-c4ccc(CN5CCN(CCN6CCOCC6)CC5)cc4)cc3)nc2c1.O=C(O)C(F)(F)F | 38% |
| COc1ccc(C=CC(=O)NC(=O)c2ccccc2OC(=O)c2ccccc2)cc1OC | 12% |
| Cc1nnsc1C(=O)Nc1cccc(-c2ccc(-c3nc4cc(F)ccc4[nH]3)s2)c1 | 62% |
| O=C(NCCc1ccccc1)c1cc(-c2cccnc2)cnc1NCC1CC1 | 3% |
| COc1ccccc1N(C)CCNc1cc(C)nc(Nc2ccccc2)n1 | 10% |
| COc1ccc(-c2cc(C(=O)Nc3ccc4[nH]c(-c5ccccc5)nc4c3)[nH]n2)cc1.O=C(O)C(F)(F)F | 77% |
| O=C(Nc1ccnc(-c2cccnc2)n1)c1cc(C(F)(F)F)cc(C(F)(F)F)c1 | 22% |
| Cc1cc(Nc2ccccc2)nc(Nc2ccccc2C)n1.Cl | 8% |
